Measurements reported in PubChem BioAssay (NCI).
About 79,000 compounds went through this panel and 15% of them were active in at least one assay; those are over-represented in the sample as a whole. Cut-off read from the data, not from the text of the source: active = growth inhibition above about 70%; inactive = the rest.

Tests used:
[1] = NCI Yeast Anticancer Drug Screen. Data for the rad50 strain (AID 155);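 note: 0% = growth of vehicle-only cultures of the same strain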; conditions: S. cerevisiae rad50 strain growth inhibition, active compounds read high; at 50.0 µM unless noted
Summary of the method: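 DNA repair mutant yeast, compound exposure, growth read-out; inhibition is taken relative to vehicle.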

[2] = NCI Yeast Anticancer Drug Screen. Data for the mec2-1 strain (AID 157); conditions: S. cerevisiae mec2-1 strain, active compounds read high; at 50.0 µM unless noted
Summary of the method: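 Yeast mec2-1 mutant treated with compound. Readout: growth inhibition vs vehicle controls.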

[3] = NCI Yeast Anticancer Drug Screen. Data for the sgs1 mgt1 strain (AID 161);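 note: 0% = growth of cultures given vehicle only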; conditions: S. cerevisiae sgs1 mgt1 strain, active compounds read high; at 50.0 µM unless noted
Summary of the method: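 Test agents were incubated with a DNA-repair-mutant yeast strain. Growth was then read and compared against vehicle-treated controls.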

[4] = NCI Yeast Anticancer Drug Screen. Data for the cln2 rad14 strain (AID 165);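 note: 0% = growth equal to vehicle treated cultures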; conditions: S. cerevisiae cln2 rad14 strain, active compounds read high; at 50.0 µM unless noted
Summary of the method: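 cln2 rad14 yeast strain; compound exposure; growth inhibition read vs vehicle controls.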

[5] = NCI Yeast Anticancer Drug Screen. Data for the bub3 strain (AID 167); conditions: S. cerevisiae bub3 mutant strain, active compounds read high; at 50.0 µM unless noted
Summary of the method: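 In this screen, a yeast mutant lacking normal mitotic checkpoint function is challenged with compound. Relative growth versus vehicle gives the inhibition value.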

[6] = NCI Yeast Anticancer Drug Screen. Data for the mlh1 rad18 strain (AID 175); conditions: S. cerevisiae mlh1 rad18 strain growth inhibition, active compounds read high; at 50.0 µM unless noted
Summary of the method: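 Yeast w/ defined DNA-repair lesions; compound exposure; growth vs vehicle controls → % inhibition.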

Measured: growth inhibition

O=C1C2=C(C(=O)C3=C1C1CCC3C1)C1CCC2C1
inactive: [1] 4.1% | [2] -34.1% | [3] -11.7% | [4] -15.2% | [5] -5.25% | [6] 0.7%

CCCCCCCCCCCCCCCC(=O)c1ccccc1
inactive: [1] 33.2% | [2] 27.2% | [3] 28.4% | [4] 52.6% | [5] 21.1% | [6] 42.5%

Nc1ccccc1[N+](=O)[O-]
inactive: [1] -14.4% | [2] -3.45% | [3] -14.7% | [4] -15.7% | [5] 1.5% | [6] -1.55%

Cc1cc([N+](=O)[O-])ccc1NC(=O)n1nnc2cc(Cl)ccc21
inactive: [1] -5.55% | [2] 0.35% | [3] -5.85% | [4] 1.1% | [5] 21% | [6] 6.9%

O=C(C[n+]1ccccc1CO)c1ccc(-c2ccccc2)cc1
inactive: [1] 26.2% | [2] -6.4% | [3] 17.2% | [4] -4.85% | [5] 6.5% | [6] 5.4%

CNC(=O)C(C(=O)NC)c1ccccc1
inactive: [1] 8.05% | [2] -4.65% | [3] -1.15% | [4] -18.5% | [5] -2.9% | [6] 10.8%
